The panel holds about 83,000 compounds, 20% with a hit somewhere; the sample as a whole holds those more often.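 In brief: 96-well plates, 48 h treatment, single concentration, percent growth endpoint.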 A number with no mark means an inactive call. Activity calls are given as the source filed them. How the source made its calls: active means growth percent below 10; inactive means the rest.

This assay relates to HL-60(TB) leukemia. Put plainly: NCI-60 one-dose screen, 48 h (100 = growth as untreated, 0 = no growth, -100 = all killed). The following applies: 10 µM unless noted.
For the molecule `COc1cc(C(=O)n2nc(N)c3c(C)cc(C)nc32)cc(OC)c1OC`, the growth is 21.6%. In the case of `NC(CC(=O)O)C(=O)OCc1ccccc1` (stereo unspecified) it was 101%. The result for `Fc1ccccc1-c1cnn2cc(-c3ccccc3)cnc12` reads 98.6%.

On to `Cn1ncc2cc3c(Nc4ccc(Cl)cc4)cccc3nc21`, for which the growth was 95.1%.

Take `CN(C)c1ccc(/C=C/c2cc[n+](C)c(/C=C/c3ccc(N(C)C)cc3)c2)cc1`: the growth is -56.3% (active).

For `CC(=O)OCC1=CC2OC(=O)C3=COC(OC4OC(CO)C(O)C(O)C4O)C1C32` (stereo unspecified), the growth is 120%. Take `O=C(Nc1ccc(I)cc1)c1cccc([N+](=O)[O-])c1O`: the growth is 9.44% (active). The result for `N#Cc1nn(-c2cc(=O)[nH]c3ccc(Br)cc23)c(N)c1C#N` reads -11.2% (active).

As for `CCN(CC)c1ccc2cc(NC(=O)OCCNC(=O)CCNC(=O)[C@H](CC(C)C)NC(=O)C(C)(C)NC(=O)C(C)(C)NC(=O)[C@H](CC(C)C)NC(=O)CCNC(=O)C(C)(C)NC(=O)[C@H](CC(C)C)NC(=O)CCNC(=O)[C@@](C)(CC)NC(=O)[C@H](C)NC(=O)CCNC(=O)C(C)(C)NC(=O)[C@H](C)NC(=O)[C@@H]3CCCN3C(=O)[C@@](C)(CC)NC(=O)[C@H](Cc3ccccc3)NC(=O)C3CCCN3C(=O)C(C)(C)NC(=O)C3CCCN3C(=O)C(C)(C)NC(C)=O)c(=O)oc2c1` (stereo partly specified), the growth was -67.7% (active). As to `CCc1cccc(C)c1NC(=O)c1sc2nc3c(cc2c1N)C(=O)CCC3`, the growth was -22.4% (active).

In the case of `CCc1c(Nc2ccc(C)cc2)[nH]c(N)nc1=S`, the growth was 99.8%.
